Bioassay records from PubChem.
SNCA expr inhib: Primary qHTS assay for inhibitors of alpha-synuclein gene (SNCA) expression. HEK-293 SNCA-luciferase knock-in, luminescence, 24 h. Potency, µM (highest dose often 57.2 µM), for inactives: at the highest dose activity change, negative = inhibition, hits mostly inhibitors. 0.17% of 140,000 active;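 further: potency means the concentration at half of the fitted maximal effect; plate controls were DMSO cells for no effect and cell-free wells for full effect; nearly all actives have a fitted effect of over 45% in size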
GPT2 inhibitor: Primary qHTS assay for inhibitors of Glutamate pyruvate transaminase 2 (GPT2); Potency, µM (series often up to 57.7 µM), inactives show at the highest dose activity change, negative = inhibition, actives largely listed as inhibitors; AID 1671188, 2021; Recombinant GPT2, coupled pyruvate oxidase/HRP Amplex Red fluorescence; Alanine aminotransferase 2 (Homo sapiens), Q8TD30; 0.25% of 100,000 active; further: potency means the concentration at half of the fitted maximal effect; nearly all actives have a fitted effect of over 60% in size
Target sequence (Q8TD30 whole entry, looked up): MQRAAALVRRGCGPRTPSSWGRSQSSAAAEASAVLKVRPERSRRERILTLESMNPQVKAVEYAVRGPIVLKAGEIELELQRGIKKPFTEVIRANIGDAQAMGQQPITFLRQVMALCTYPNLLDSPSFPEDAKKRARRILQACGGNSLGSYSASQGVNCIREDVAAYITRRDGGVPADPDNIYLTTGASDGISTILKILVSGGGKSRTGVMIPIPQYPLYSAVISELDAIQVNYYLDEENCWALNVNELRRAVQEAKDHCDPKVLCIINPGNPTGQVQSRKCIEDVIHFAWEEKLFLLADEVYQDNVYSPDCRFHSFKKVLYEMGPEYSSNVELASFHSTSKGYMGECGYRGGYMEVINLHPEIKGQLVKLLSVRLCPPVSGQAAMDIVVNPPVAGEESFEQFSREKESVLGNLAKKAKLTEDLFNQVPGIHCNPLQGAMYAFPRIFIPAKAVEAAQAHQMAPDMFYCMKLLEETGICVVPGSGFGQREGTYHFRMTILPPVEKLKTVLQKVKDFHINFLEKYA
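Inhibition is scored from Amplex Red fluorescence generated when pyruvate oxidase and HRP act on pyruvate released by GPT2. Reactions contain 10ng/uL enzyme, 250uM a-KG and 2mM L-alanine and run 30 min at room temperature.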
IP6K1 inh: Primary qHTS assay for small molecule inhibitors of Inositol hexaphosphate kinase 1 (IP6K1); activity change, % (series mostly up to about 58 µM); Inositol hexakisphosphate kinase 1 (Homo sapiens), Q92551; 0.81% of 140,000 active; AID 1645851, 2021; IP6K1 kinase, ADP-Glo luminescence, 2 h; active compounds read low; in the data active means activity change below about -25%
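ADP-Glo luminescence measures ADP made by human IP6K1 during a 2 h RT reaction with ATP/IP6 (mix at 1.3 mM/130 uM); top library doses 57.5 and 19.1 uM final.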
SNCA viab count: GF-AFC viability counterscreen for inhibitors of alpha-synuclein gene (SNCA) expression; 0.12% of 150,000 active; HEK-293-SNCA-luc viability, GF-AFC fluorescence, 24 h; Potency, µM (top dose mostly 57.1 µM), for inactives: at the top dose activity change, negative = cytotoxicity, hits mostly cytotoxic;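 further: potency means the concentration at half of the fitted maximal effect; 0% = DMSO-treated cells and -100% = medium-only wells without cells; nearly all actives have a fitted effect of over 30% in size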
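Cytotoxicity counterscreen: after 24 h compound treatment of genome-edited SNCA-luciferase HEK-293 cells, live-cell protease substrate GF-AFC read by fluorescence after 30 min; activity scaled between DMSO (0%) and medium-only (-100%), curves Hill-fitted.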
IP6K1 conf: Confirmatory qHTS assay for small molecule inhibitors of Inositol hexaphosphate kinase 1 (IP6K1); shares compounds with IP6K1 inh; recombinant IP6K1 kinase, ADP-Glo luminescence, 2 h; Potency, µM (doses to about 49 µM), for the others: at the top dose activity change, negative = inhibition, actives largely listed as inhibitors; 13% of 1,200 active; further: potency means the concentration at half of the fitted maximal effect; nearly all actives have a fitted effect of over 65% in size
The depositor's hits bear a star; i = inactive; ? = inconclusive; . = not tested or not shown; ! = not active in a repeat; [ ] = remark or other dose. Only some compounds are listed: those with a hit (about 1% of all), similar ones and a draw of the others. Unless noted, the call rests on the fitted dose curve; in most records, active means well fitted curve in the direction sought with a large enough effect; inconclusive means small, poorly fitted or top-dose-only effect, or another doubt; inactive means no such curve, though single readings can be large; an effect the other way counts as inactive or inconclusive. Unless noted, on the % scale 0 is the no-effect control and ±100 the full control effect.

SMILES	SNCA expr inhib	GPT2 inhibitor	IP6K1 inh	SNCA viab count	IP6K1 conf
Cc1cc(N2CCOCC2)ccc1Nc1nc(NC2CCCCC2)c2[nH]cnc2n1	.	-5%	-47*	-27%	2.1µM*
CCCCN(CC)C(=O)Cn1c(=O)n(-c2ccc(OCC)cc2)c(=O)c2c3c(sc21)CCC3	-3%	.	-33*	4%	10%
Cc1ccc(C)c(Cn2cc(S(=O)(=O)c3ccc(Cl)cc3)c(=O)c3cc(F)ccc32)c1	-3%	.	-25*	10%	6%
COc1ccccc1-c1cccc(CN2CCCC(C(=O)N3CCN(c4ncccn4)CC3)C2)c1 (configuration not stated)	-10%	i	-1	-3%	.
N#Cc1cccc(NC(=O)c2cc3c(s2)-c2ccc(Cl)cc2SC3)c1	-2%	.	-50*	27%	-26%
CCC(C(=O)NCc1ccccc1OC)n1nc(C)n2c(cc3sccc32)c1=O (configuration not stated)	-1%	.	-85*	-8%	5%
Cc1cc(CNC(=O)Cc2nonc2C)c2[nH]c(-c3ccccc3)c(C)c2c1	19%	-16%	-29*	-9%	-13%
c1cc(NCCc2c[nH]c3ccccc23)cc(Nc2ccncc2)c1	.	?	-34*	?	-5%
CN1CCC(Nc2nc(Nc3ccc(Oc4ccccc4)cc3)c3c(=O)[nH]cc(Br)c3n2)CC1	.	i	-41*	?	?
CC(C)(C)NC(=O)Nc1cccc(Nc2ncc(F)c(NC(C)(C)CO)n2)c1	-6%	-19%	-10	-5%	.
Cn1ncc2c(C(=O)NCCNC(=O)OC(C)(C)C)cc(-c3ccccc3C(F)(F)F)nc21	.	.	-1	.	.
COc1cccc(-c2cn3cc(C(=O)NCc4cccnc4)nc3s2)c1	142%	i	-14	4%	.
CCCNC(=O)CN1CCN(c2ncc(NC(=O)c3ccc(Cl)cc3)cc2C(=O)O)CC1	38%	.	-23	-3%	.
COC(=O)c1cc(NC(=O)CC2C(=O)OCCN2Cc2ccccc2)cc(C(=O)OC)c1 (configuration not stated)	-10%	.	-33*	1%	9%
CNC(=O)c1ccccc1Nc1cc(Nc2ccc(N3CCOCC3)cc2OC)ncc1C(F)(F)F	.	22µM*	-53*	-26%	?
Cc1[nH]c(/C=C2\C(=O)Nc3ccc(F)cc32)c(C)c1C(=O)NC[C@H](O)CN1CCOCC1	.	i	-5	-36%	36%
Cc1noc(-c2ccc3c(c2)OCO3)c1C(=O)N1CCC(Cc2ccc(F)cc2)CC1	?	-5%	-19	-20%	.
COc1ccc(CNC(=O)C2=CC(c3ccc(OC)c(OC)c3)=NS(=O)(=O)N2C)cc1	9%	.	-10	6%	.
O=c1c2c(n(Cc3cccnc3)n1CCc1ccccc1)CN(CC1CCOC1)CC2 (configuration not stated)	-4%[87.6 µM]	i	-8	2%[87.6 µM]	.
COc1cccc(-c2cc(C(=O)N3CCN(Cc4ccccc4)CC3)c3cnn(C)c3n2)c1	.	.	2	.	.
CCCCOc1c(C(=O)c2c(F)cc(C)cc2F)cnc2n[nH]cc12	?	-2%	-5	-11%	.
CCOc1ccc(NC(=O)CN(c2ccc(Cl)cc2C)S(=O)(=O)c2ccccc2)cc1	?	.	-25*	-8%	-10%
COc1ccc(-c2ccc(C(=O)NC3CC(c4cc(=O)[nH]c(N)n4)C3)o2)cc1 (configuration not stated)	102%	-31%	-30*	-4%	?
COc1ccc(CCNC(=O)CN2C(=O)COc3ccccc32)cc1OC	-1%	.	-34*	-21%	2%
COc1ccc(C2=C(C)C(=O)N(Cc3ccc(C(=O)Nc4ccc(F)cc4C)cc3)S2(=O)=O)cc1	?	.	-30*	-2%	-1%
SMILES	SNCA expr inhib	GPT2 inhibitor	IP6K1 inh	SNCA viab count	IP6K1 conf
Cc1ccc(NC(=O)c2ccc(CN3CC[C@H](N(C)C)C3)c(C(F)(F)F)c2)cc1Nc1nccc(-c2cncnc2)n1	.	3%[27.3 µM]	6	21%[23.9 µM]	.
O=C(/C=C/c1ccc(O)cc1)OC[C@H]1O[C@@H](O/C(=C\c2ccccc2)C(=O)O)[C@H](O)[C@@H](O)[C@@H]1O	.	i	1	-5%[23.9 µM]	.
CNc1nc2c(s1)C(c1ccc(Cl)cc1)CC(=O)N2 (configuration not stated)	15%	?	-28*	6%	16µM*
C[C@@H]1CN(C(=O)Cn2ccc(=O)[nH]c2=O)C[C@@]1(O)C1CCC1	10%	i	8	9%	.
O=C(c1cc(O)c(O)c(O)c1)c1ccc(O)c(O)c1O	-43%[25.6 µM]	?	-67*	-5%[23.9 µM]	-27%
NC(=O)Cc1c[nH]c2ncc(-c3ccc4c(c3)OCO4)cc12	13%[87.6 µM]	-2%[88.5 µM]	-47*	11%[87.6 µM]	15µM*
Cc1ccc([N+](=O)[O-])c(Oc2ncnc3c2oc2ccccc23)c1	20%	.	-29*	1%	3%
COc1ccc(NC(=O)CN2CCN(Cc3ccccc3Cl)S2(=O)=O)cc1Cl	15%	.	-29*	-11%	?
O=C(Nc1cnc(N2CCN(c3ccccc3)CC2)c(C(=O)O)c1)c1cccs1	-2%	.	-28*	-21%	?
COc1ccc(NC(=O)CSc2c3c(nc4ccccc24)CCC3)c(OC)c1	-20%	.	0	-22%	.
O=C(Nc1cccc(OC(F)(F)F)c1)c1cc(-c2ccc[nH]2)n[nH]1	-24%	i	6	-5%	?
O=C(Nc1ccc(Cl)cc1)N1CCCN(c2ccc3nnc(-c4ccccc4)n3n2)CC1	.	.	9	.	.
CCn1nc(C)c(CCNC(=O)C2CCC(=O)N(C3CCCC3)C2)c1C (configuration not stated)	-8%	-10%[11.5 µM]	-25*	3%	-9%
CCc1cccc(NC(=O)c2cc3c(=O)n(Cc4ccccc4)ccc3nc2C)c1	-6%	.	-27*	7%	31%
CN1Cc2ccc(Nc3ccccc3)nc2C(C)(C(=O)NCc2ccc3c(c2)OCO3)C1 (configuration not stated)	-5%[87.6 µM]	?	7	-10%[87.6 µM]	.
COc1ccc(CN2CC(COc3ccccc3)Oc3ncccc3[S+]2(=O)[O-])cc1 (configuration not stated)	13%[25.6 µM]	-8%[27.3 µM]	2	-8%[23.9 µM]	.
O=C(Nc1cc(F)ccc1F)c1cc2nc(-c3ccco3)cc(C(F)(F)Cl)n2n1	-21%	.	-26*	8%	-16%
CC(=O)Nc1ccc(NC(=O)c2csnn2)cc1	?	.	-5	7%	.
COc1ccc(-c2cc(C(=O)NCc3ccc(F)cc3F)c3cnn(C)c3n2)cc1	.	.	-5	.	.
Fc1ccc(-c2nc(-c3c(F)cccc3F)[nH]c2-c2ccncc2)cc1	.	3%	-12	15%	.
CC(C)(C)c1ccc(CSC2=Nc3ccccc3C3=NC(CC(=O)NCc4cccs4)C(=O)N23)cc1 (configuration not stated)	-10%	.	-26*	-9%	42%
